# In PubChem BioAssay (NCI):
# Compounds without any hit were thinned out: in the full panel of roughly 79,000, 15% have a hit. A number with no mark means an inactive call. The source made the active and inactive calls. Cut-off read from the data, not from the text of the source: active = growth inhibition above about 70%; inactive = the rest.
# Columns and labels:
# [1] = NCI Yeast Anticancer Drug Screen. Data for the rad52 strain (AID 147);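 note: 0% = growth of vehicle-treated control cultures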; conditions: S. cerevisiae rad52 mutant growth inhibition, active compounds read high
# How it was run: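 Yeast strain carrying a DNA damage repair alteration was exposed to test compounds. Growth inhibition was measured relative to vehicle-treated controls.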
# [2] = NCI Yeast Anticancer Drug Screen. Data for the wt1 strain (AID 149);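 note: 0% = growth of vehicle-treated wt1 cultures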; conditions: S. cerevisiae wt1 strain (SPY 50644) growth inhibition, active compounds read high
# How it was run: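 Vehicle-normalised growth inhibition; strain wt1; compound exposure.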
# [3] = NCI Yeast Anticancer Drug Screen. Data for the rad50EPP+ strain (AID 151);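 note: 0% = growth of vehicle-treated control cultures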; conditions: S. cerevisiae rad50 mutant strain, active compounds read high
# How it was run: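 Yeast strain carrying rad50 alteration (rad50EPP+) exposed to compounds; growth inhibition measured relative to vehicle-treated controls.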
# [4] = NCI Yeast Anticancer Drug Screen. Data for the mgt1 strain (AID 153); conditions: S. cerevisiae mgt1 mutant growth inhibition, active compounds read high
# How it was run: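 Yeast mgt1 strain (DNA repair/cell-cycle alteration panel) exposed to compounds; growth inhibition measured relative to vehicle-treated controls.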
# [5] = NCI Yeast Anticancer Drug Screen. Data for the rad50 strain (AID 155);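 note: 0% = growth of vehicle-only cultures of the same strain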; conditions: S. cerevisiae rad50 strain growth inhibition, active compounds read high
# How it was run: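 A DNA repair-deficient yeast mutant serves as the test organism; compound-induced growth inhibition is calculated against vehicle-treated cells.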
# [6] = NCI Yeast Anticancer Drug Screen. Data for the mec2-1 strain (AID 157); conditions: S. cerevisiae mec2-1 strain, active compounds read high
# How it was run: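 mec2-1 yeast strain, carrying an alteration in DNA damage repair or cell cycle control, was exposed to compounds; growth inhibition was measured relative to vehicle-treated controls.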
# [7] = NCI Yeast Anticancer Drug Screen. Data for the rad14 strain (AID 159);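 note: 0% = growth of vehicle-treated control cultures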; conditions: S. cerevisiae rad14 strain growth inhibition, active compounds read high
# How it was run: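 Vehicle-treated cultures served as the baseline for growth inhibition of a DNA repair-mutant yeast strain exposed to each compound.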
# [8] = NCI Yeast Anticancer Drug Screen. Data for the sgs1 mgt1 strain (AID 161);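 note: 0% = growth of cultures given vehicle only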; conditions: S. cerevisiae sgs1 mgt1 strain, active compounds read high
# How it was run: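 Compounds are added to genetically altered yeast, and growth is compared with cultures given vehicle alone to give percent inhibition.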
# [9] = NCI Yeast Anticancer Drug Screen. Data for the CLN2oe strain (AID 163);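 note: 0% = growth of vehicle-only control cultures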; conditions: S. cerevisiae CLN2oe strain, active compounds read high
# How it was run: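 Yeast cells carrying a defined cell-cycle control alteration were exposed to test compounds. Growth inhibition was scored against vehicle-treated control cultures.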
# [10] = NCI Yeast Anticancer Drug Screen. Data for the cln2 rad14 strain (AID 165);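 note: 0% = growth equal to vehicle treated cultures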; conditions: S. cerevisiae cln2 rad14 strain, active compounds read high
# How it was run: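 Yeast carrying cln2 and rad14 alterations (cell cycle control and DNA damage repair) were exposed to compounds. Growth inhibition was measured against vehicle-treated controls.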
# [11] = NCI Yeast Anticancer Drug Screen. Data for the bub3 strain (AID 167); conditions: S. cerevisiae bub3 mutant strain, active compounds read high
# How it was run: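 Inhibition values come from growth of compound-treated mutant yeast normalised to vehicle-treated controls.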
# [12] = NCI Yeast Anticancer Drug Screen. Data for the wt2 strain (AID 169);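 note: 0% = growth of vehicle-treated yeast cultures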; conditions: S. cerevisiae wt2 strain growth inhibition, active compounds read high
# How it was run: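 Yeast cells were exposed to test compounds, and growth inhibition was measured relative to vehicle-treated controls.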
# [13] = NCI Yeast Anticancer Drug Screen. Data for the mlh1 strain (AID 171);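 note: 0% = growth of vehicle-treated control cultures of the same strain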; conditions: S. cerevisiae mlh1 strain growth inhibition, active compounds read high
# How it was run: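 Yeast carrying a defined genetic alteration in DNA damage repair or cell cycle control were exposed to test compounds. Growth inhibition was measured relative to vehicle-treated controls.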
# [14] = NCI Yeast Anticancer Drug Screen. Data for the sgs1 strain (AID 173);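 note: 0% = growth of vehicle-only control cultures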; conditions: S. cerevisiae sgs1 mutant, active compounds read high
# How it was run: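 Yeast mutant strains carrying defined defects in DNA damage repair or cell cycle control were exposed to test compounds. Growth inhibition was scored against vehicle-treated controls.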
# [15] = NCI Yeast Anticancer Drug Screen. Data for the mlh1 rad18 strain (AID 175); conditions: S. cerevisiae mlh1 rad18 strain growth inhibition, active compounds read high
# How it was run: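 Growth inhibition of the yeast strain was measured after compound exposure and expressed relative to vehicle-treated controls. The strain carries defined defects in DNA damage repair.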
# [16] = NCI Yeast Anticancer Drug Screen. Data for the rad18 strain (AID 177); conditions: S. cerevisiae rad18 mutant growth inhibition, active compounds read high
# How it was run: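 Yeast carrying a defined DNA damage repair alteration were exposed to compounds. Growth inhibition was expressed relative to vehicle-treated controls.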
# [17] = at 5.0 µM (retest, dose inferred, filed as 0.5)
# [18] = at 50.0 µM (retest, dose inferred, filed as 5.0)
compound,measurement,setting,value
O=C1Nc2ccc(Br)cc2C1=Nc1cccnc1,growth inhibition,[1]; at 1.2 µM,-23%
same,growth inhibition,[1]; at 3.7 µM,-36%
same,growth inhibition,[1]; at 11.0 µM,-40%
same,growth inhibition,[1]; at 33.0 µM,-32%
same,growth inhibition,[1]; at 100.0 µM,-40%
same,growth inhibition,[2]; at 1.2 µM,-25%
same,growth inhibition,[2]; at 3.7 µM,-20%
same,growth inhibition,[2]; at 11.0 µM,-17%
same,growth inhibition,[2]; at 33.0 µM,-8%
same,growth inhibition,[2]; at 100.0 µM,-24%
same,growth inhibition,[3]; at 1.2 µM,3%
same,growth inhibition,[3]; at 3.7 µM,-9%
same,growth inhibition,[3]; at 11.0 µM,-8%
same,growth inhibition,[3]; at 33.0 µM,-3%
same,growth inhibition,[3]; at 100.0 µM,16%
same,growth inhibition,[4]; at 1.2 µM,-33%
same,growth inhibition,[4]; at 3.7 µM,-27%
same,growth inhibition,[4]; at 11.0 µM,-36%
same,growth inhibition,[4]; at 33.0 µM,-19%
same,growth inhibition,[4]; at 100.0 µM,-14%
same,growth inhibition,[5]; at 1.2 µM,-41%
same,growth inhibition,[5]; at 3.7 µM,-42%
same,growth inhibition,[5]; [17],52%
same,growth inhibition,[5]; at 11.0 µM,-36%
same,growth inhibition,[5]; at 33.0 µM,-25%
same,growth inhibition,[5]; [18],49%
same,growth inhibition,[5]; at 50.0 µM,31.9%
same,growth inhibition,[5]; at 100.0 µM,-13%
same,growth inhibition,[6]; at 1.2 µM,-54%
same,growth inhibition,[6]; at 3.7 µM,-51%
same,growth inhibition,[6]; [17],47%
same,growth inhibition,[6]; at 11.0 µM,-41%
same,growth inhibition,[6]; at 33.0 µM,-31%
same,growth inhibition,[6]; [18],53%
same,growth inhibition,[6]; at 50.0 µM,39.2%
same,growth inhibition,[6]; at 100.0 µM,-12%
same,growth inhibition,[7]; at 1.2 µM,-55%
same,growth inhibition,[7]; at 3.7 µM,-61%
same,growth inhibition,[7]; at 11.0 µM,-60%
same,growth inhibition,[7]; at 33.0 µM,-48%
same,growth inhibition,[7]; at 100.0 µM,-47%
same,growth inhibition,[8]; [17],-3%
same,growth inhibition,[8]; [18],32%
same,growth inhibition,[8]; at 50.0 µM,37.5%
same,growth inhibition,[9]; at 1.2 µM,-5%
same,growth inhibition,[9]; at 3.7 µM,3%
same,growth inhibition,[9]; at 11.0 µM,-18%
same,growth inhibition,[9]; at 33.0 µM,-8%
same,growth inhibition,[9]; at 100.0 µM,1%
same,growth inhibition,[10]; [17],32%
same,growth inhibition,[10]; [18],27%
same,growth inhibition,[10]; at 50.0 µM,10.4%
same,growth inhibition,[11]; at 1.2 µM,-53%
same,growth inhibition,[11]; at 3.7 µM,-47%
same,growth inhibition,[11]; [17],33%
same,growth inhibition,[11]; at 11.0 µM,-38%
same,growth inhibition,[11]; at 33.0 µM,10%
same,growth inhibition,[11]; [18],94% (active)
same,growth inhibition,[11]; at 50.0 µM,86.6% (active)
same,growth inhibition,[11]; at 100.0 µM,82% (active)
same,growth inhibition,[12]; at 1.2 µM,-21%
same,growth inhibition,[12]; at 3.7 µM,-24%
same,growth inhibition,[12]; at 11.0 µM,-20%
same,growth inhibition,[12]; at 33.0 µM,-30%
same,growth inhibition,[12]; at 100.0 µM,-27%
same,growth inhibition,[13]; at 1.2 µM,-25%
same,growth inhibition,[13]; at 3.7 µM,-15%
same,growth inhibition,[13]; at 11.0 µM,-42%
same,growth inhibition,[13]; at 33.0 µM,-39%
same,growth inhibition,[13]; at 100.0 µM,-31%
same,growth inhibition,[14]; at 1.2 µM,-32%
same,growth inhibition,[14]; at 3.7 µM,-41%
same,growth inhibition,[14]; at 11.0 µM,-21%
same,growth inhibition,[14]; at 33.0 µM,-29%
same,growth inhibition,[14]; at 100.0 µM,-18%
same,growth inhibition,[15]; [17],31%
same,growth inhibition,[15]; [18],46%
same,growth inhibition,[15]; at 50.0 µM,35.4%
same,growth inhibition,[16]; at 1.2 µM,-28%
same,growth inhibition,[16]; at 3.7 µM,-39%
same,growth inhibition,[16]; at 11.0 µM,-32%
same,growth inhibition,[16]; at 33.0 µM,-36%
same,growth inhibition,[16]; at 100.0 µM,-26%
